PMC5540273 (PLoS ONE, 2017)

Key:
Conditions in all cases: concentration: 1 μM, replicates: in singlicate; n = 1
RIOK1 = tested on: RIOK1
RIOK2 = tested on: RIOK2
RIOK3 = tested on: RIOK3
RIPK1 = tested on: RIPK1
RIPK2 = tested on: RIPK2
RIPK4 = tested on: RIPK4
RIPK5 = tested on: RIPK5
ROCK1 = tested on: ROCK1
ROCK2 = tested on: ROCK2
ROS1 = tested on: ROS1
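Further: KINOMEscan kinase panel screen.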

Row | SMILES | %Inh (RIOK1) [%] | %Inh (RIOK2) [%] | %Inh (RIOK3) [%] | %Inh (RIPK1) [%] | %Inh (RIPK2) [%] | %Inh (RIPK4) [%] | %Inh (RIPK5) [%] | %Inh (ROCK1) [%] | %Inh (ROCK2) [%] | %Inh (ROS1) [%]
1 | Cc1cccc(Nc2nc(N[C@H]3CCCC[C@H]3N)ncc2C(N)=O)c1.Cl [GSK986310] | 48 | 42 | 42 | 7 | 2 | 68 | 17 | 85 | 82 | 62
2 | CN(C)CCNS(=O)(=O)c1ccc(-c2ccnc3[nH]ccc23)cc1 [GSK977620] | 78 | 78 | 64 | 0 | 0 | 3 | 0 | 99.6 | 98.3 | 48
3 | COc1ccc(NC(=O)c2ccoc2)cc1-c1ccc(C(=O)NCC2CC2)cc1 [GW810437] | 8 | 1 | 5 | 0 | 4 | 34 | 14 | 36 | 0 | 0
4 | COc1cc(Nc2nccc(N3CCC(NC(=O)Nc4ccc5c(c4)OCO5)C3)n2)cc(OC)c1OC (centres unmarked) [GSK1379766] | 79 | 0 | 81 | 0 | 19 | 62 | 0 | 25 | 44 | 36
5 | Cn1cc(-c2ccc3c(c2)CCN3C(=O)Cc2cc(F)cc(C(F)(F)F)c2)c2c(N)ncnc21 [GSK2635225] | 21 | 2 | 26 | 100 | 59 | 0 | 0 | 3 | 6 | 29
6 | Cc1nn2c(=O)cc(N3CCO[C@H](C)C3)nc2n1Cc1cccc(Cl)c1Cl [GSK2373693] | 39 | 39 | 5 | 2 | 61 | 19 | 0 | 73 | 5 | 0
7 | CCn1c(-c2nonc2N)nc2c(-c3ccccc3)ncc(OCCCN)c21.O=C(O)C(F)(F)F.O=C(O)C(F)(F)F [GSK260205] | 7 | 15 | 0 | 0 | 30 | 10 | 0 | 91.7 | 98.4 | 0
8 | Cc1cc(-c2c(-c3ccc(F)cc3)ncn2CCCN2CCOCC2)nc(N)n1 [SB-222517] | 10 | 0 | 11 | 0 | 0 | 14 | 11 | 29 | 0 | 19
9 | COc1cccc(NC(=O)NCCNc2ccnc(Nc3ccc(F)cc3)n2)c1 [GSK1379879] | 31 | 0 | 13 | 13 | 0 | 23 | 0 | 6 | 15 | 0
10 | Cc1ccc(C)c(NC(=O)Nc2ccc(C)c(-c3ccc(C(=O)Nc4ccncc4)cc3)c2)c1 [GSK1398473] | 38 | 48 | 0 | 42 | 8 | 11 | 7 | 0 | 0 | 0
11 | COc1cccc(C2=C(Nc3cccc(O)c3)C(=O)NC2=O)c1 [SB-390771] | 49 | 0 | 17 | 0 | 18 | 22 | 3 | 3 | 5 | 0
12 | COc1cccc2c(-c3ccncc3)c(-c3ccc(F)cc3)nn12 [GW468513] | 32 | 13 | 26 | 0 | 56 | 8 | 0 | 0 | 28 | 0
13 | Nc1ncc(-c2ccc3nccc(-c4ccncc4)c3c2)cc1S(=O)(=O)N1CCCCC1 [GSK1693850] | 30 | 89 | 41 | 31 | 22 | 5 | 25 | 11 | 13 | 43
14 | CCNC(=O)/C=C/c1n[nH]c2cc(Sc3ccccc3C(=O)NC)ccc12 | 0 | 7 | 0 | 0 | 29 | 4 | 18 | 4 | 1 | 33
15 | O=C1NC(=O)C(c2ccccc2Cl)=C1Nc1cccc(Cl)c1 [SB-342409] | 4 | 0 | 0 | 4 | 100 | 21 | 14 | 0 | 0 | 0
16 | O=C(O)C(F)(F)F.O=c1[nH]ccc2nc(N[C@@H]3CCNC3)nc(Nc3cc(Cl)cc(Cl)c3)c12 [GSK2188764] | 97.4 | 29 | 100 | 16 | 30 | 44 | 10 | 99.5 | 99.7 | 0

Row | SMILES | %Inh (RIOK1) [%] | %Inh (RIOK2) [%] | %Inh (RIOK3) [%] | %Inh (RIPK1) [%] | %Inh (RIPK2) [%] | %Inh (RIPK4) [%] | %Inh (RIPK5) [%] | %Inh (ROCK1) [%] | %Inh (ROCK2) [%] | %Inh (ROS1) [%]
17 | Cc1ccc(-c2ccc3occ(-c4ccc(S(C)=O)cc4)c3c2)nn1 (centres unmarked) | 0 | 10 | 0 | 0 | 0 | 0 | 0 | 6 | 0 | 0
18 | c1ccc(Oc2ccc(Nc3ccnc4cc(-c5ccc(CN6CCCCC6)o5)ccc34)cc2)nc1 [GW567143] | 3 | 13 | 0 | 0 | 96.3 | 0 | 0 | 19 | 0 | 0
19 | O=C(O)C(F)(F)F.O=c1[nH]ccc2nc(N[C@@H]3CCNC3)nc(Nc3ccc4c(c3)S(=O)(=O)CC4)c12 [GSK2181306] | 98.9 | 60 | 92.9 | 0 | 9 | 96 | 94.4 | 99.7 | 99.7 | 29
20 | O=C(Nc1c(F)cccc1F)c1cc(C(=O)c2ccccc2F)c[nH]1 [GSK1326180] | 11 | 4 | 6 | 0 | 0 | 0 | 0 | 0 | 9 | 0
21 | COC(=O)Nc1nc2ccc(Oc3ccc(NC(=O)Nc4cc(C(F)(F)F)ccc4F)cc3)cc2[nH]1.Cl [GW654607] | 2 | 0 | 21 | 74 | 81 | 18 | 0 | 43 | 16 | 6
22 | Cc1ccc(NC(=O)c2ccc(Cl)c(Cl)c2)cc1-c1ccc(C(=O)Nc2ccncc2)cc1 [GSK1398460] | 50 | 0 | 53 | 23 | 11 | 6 | 4 | 0 | 0 | 20
23 | O=C(Nc1n[nH]c2cc(-c3cccs3)ccc12)C1CC1 [SB-731284] | 85 | 18 | 82 | 59 | 4 | 10 | 48 | 31 | 32 | 0
24 | Nc1ncc(-c2cn[nH]c2)c2scc(-c3ccc4c(c3)CCN4C(=O)Cc3ccccc3)c12 [GSK2593067] | 75 | 86 | 57 | 100 | 94.6 | 0 | 10 | 41 | 36 | 9
25 | O=C(Nc1n[nH]c2nc(-c3ccccc3)ccc12)C1CC1 [SB-708999] | 35 | 1 | 37 | 63 | 0 | 2 | 0 | 21 | 12 | 0
26 | CCOc1nccc(-c2c(-c3ccc(F)cc3)ncn2C2CCNCC2)n1 [SB-249175] | 44 | 24 | 42 | 23 | 31 | 53 | 8 | 53 | 19 | 11
27 | Cn1cc(-c2cnc(N)c3c(-c4ccc5c(c4)CCN5C(=O)Cc4ccccc4)csc23)cn1 [GSK2593074] | 33 | 0 | 6 | 100 | 96.1 | 100 | 55 | 0 | 11 | 0
28 | CN(c1ccc(F)c(NC(=O)c2cccc(OC(C)(C)C#N)c2Cl)c1)c1ccc2nc(NC(=O)C3CC3)sc2n1 | 0 | 71 | 27 | 0 | 36 | 2 | 0 | 0 | 0 | 0
29 | COc1cc(Nc2ccnc3cc(-c4ccncc4)ccc23)cc(OC)c1OC.Cl [GW494610] | 39 | 11 | 0 | 0 | 83 | 0 | 0 | 31 | 14 | 16
30 | Cc1ccc(NC(=O)c2cccc(N3CCCCC3)c2)cc1-c1ccc(C(=O)NCC2CC2)cc1 [GSK1917008] | 34 | 15 | 0 | 13 | 6 | 29 | 0 | 2 | 0 | 6
31 | Cc1cccc(Nc2nc(NCCN)ncc2C(N)=O)c1 [GSK1292139] | 89 | 3 | 90.2 | 20 | 0 | 81 | 14 | 82 | 81 | 19
32 | N#Cc1cnc2cc(-c3cnc(CNCCN4CCOCC4)s3)ccc2c1Nc1ccc(Oc2ccccc2)cc1 [GW664114] | 15 | 0 | 29 | 0 | 26 | 21 | 81 | 0 | 2 | 0
